# Test results as given in PubChem BioAssay AID1224855 (National Center for Advancing Translational Sciences (NCATS), 2016).
# Results filed as inconclusive are left out. Active and inactive are the calls of the source. Calls come from the whole dose curve; as a rule, active = well fitted inhibition curve with a large enough effect; inconclusive = small, poorly fitted or top-dose-only effect; inactive = no such curve, though single readings can be large or run the other way.
# Test: Confirmation assay for measurement of the activity of small molecule inhibitors on Zika virus induced Caspase-3 activity in human iPSC derived neural progenitor cells (hNPCs)
# Details: hNPC ZIKV-induced caspase-3/7, Caspase-Glo luminescence, 6 h; series mostly up to 46.1 µM; activity, negative = inhibition: at the top concentration
# Procedure, shortened: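 Apoptosis readout: caspase-3/7 luminescence in hNPCs infected with Zika virus (2 FFU/cell) for 6 h following 1 h compound pretreatment.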
Structure (SMILES),Potency,"activity, negative = inhibition"
Cc1ccc(O)c(-n2nc3ccccc3n2)c1,4.35 µM (active),–
COc1ccc(CC2=NN3C([C@@H](CCc4ccccc4)[C@@H](C)O)=NC(C)C3C(=O)N2)cc1OC (some centres undefined),–,8.66% (inactive)
CC(C)c1ccc2oc3nc(N)c(C(=O)O)cc3c(=O)c2c1,1.73 µM (active),–
N#CC1(c2ccc(NC(=O)c3cccnc3NCc3ccncc3)cc2)CCCC1,–,-30.6% (inactive)
O=C1C[C@@H](c2ccc(O)cc2)Oc2cc(O)cc(O)c21,17.3 µM (active),–
O=C(O)[C@@H](c1ccc(OCc2ccc3ccccc3n2)cc1)C1CCCC1,6.9 µM (active),–
CCCS(=O)c1ccc2nc(NC(=O)OC)[nH]c2c1 (centres undefined),8.69 µM (active),–
COc1cc(NC(C)CCCN)c2ncccc2c1 (centres undefined),–,18.4% (inactive)
CC(=O)OC(C)OC(=O)C(C)c1ccc(-c2ccccc2)c(F)c1 (centres undefined),–,-22.6% (inactive)
C[C@@H]1CCN(C(=O)CC#N)C[C@H]1N(C)c1ncnc2[nH]ccc12,–,-11.3% (inactive)
Cc1oncc1C(=O)Nc1ccc(C(F)(F)F)cc1,1.38 µM (active),–
CN1CC(=O)N2C(Cc3c([nH]c4ccccc34)[C@H]2c2ccc3c(c2)OCO3)C1=O (some centres undefined),–,6.79% (inactive)
CC(=Cc1ccccc1)C=C1SC(=S)N(CC(=O)O)C1=O,15.5 µM (active),–
Cc1nc(N)sc1-c1ccnc(Nc2ccc(N3CCOCC3)cc2)n1,–,-17.9% (inactive)
Cc1cccc(/C=C/c2ccccc2)n1,8.69 µM (active),–
CCCCCNC(=O)N1CCC(CN(Cc2ccc(Cl)cc2)Cc2ccc([N+](=O)[O-])s2)C1 (centres undefined),–,56.3% (inactive)
CC1=C(CO)C(=O)O[C@@H]([C@@H](C)[C@H]2CC[C@H]3[C@@H]4C[C@H]5O[C@]56[C@@H](O)C=CC(=O)[C@]6(C)[C@@H]4CC[C@]23C)C1,–,-16.7% (inactive)

Structure (SMILES),Potency,"activity, negative = inhibition"
Cc1csc(NC(=O)c2sc3nc4c(c(C(F)(F)F)c3c2N)CCC4)n1,15.5 µM (active),–
Cc1c(NC(=O)c2ccc(C(C)(C)C)cc2)cccc1-c1cn(C)c(=O)c(Nc2ccc(C(=O)N3CCOCC3)cc2)n1,–,26.9% (inactive)
COc1ccc2nc(NC(=O)Nc3ccccc3)sc2c1,8.69 µM (active),–
O=C1NC(=O)C(=Cc2ccc(-c3ccc(F)cc3)o2)S1,9.75 µM (active),–
CC[C@@]1(O)C[C@H](O[C@H]2C[C@H](N(C)C)[C@H](O[C@H]3C[C@H](O)[C@H](O[C@H]4CCC(=O)[C@H](C)O4)[C@H](C)O3)[C@H](C)O2)c2c(cc3c(c2O)C(=O)c2c(O)cccc2C3=O)[C@@H]1C(=O)OC,–,65.4% (inactive)
Cc1c(N)c(=O)n(-c2ccccc2)n1C,–,-16.4% (inactive)
O=C(Oc1ccccc1)c1cccc(C(=O)Oc2ccccc2)c1,3.98 µM (active),–
N[C@H](CSC(c1ccccc1)(c1ccccc1)c1ccccc1)C(=O)O,–,6.42% (inactive)
CC(C)OC(=O)CCCC=CC[C@@H]1[C@H](C=C[C@@H](O)COc2cccc(C(F)(F)F)c2)[C@H](O)C[C@@H]1O,–,-13.3% (inactive)
c1ccc2[nH]c(-c3cscn3)nc2c1,9.75 µM (active),–
O=C(O)CCC(=O)c1ccc(-c2ccccc2)cc1,19.5 µM (active),–
O=c1c2ccccc2nc2n1CCc1c-2[nH]c2ccccc12,4.35 µM (active),–
O=C(Nc1ccc(C(=O)O)c(O)c1)c1ccccc1,4.35 µM (active),–
CC=CC[C@@H](C)C(=O)[C@H]1C(=O)N[C@@H](C(C)C)C(=O)N(C)CC(=O)N(C)[C@@H](CC(C)C)C(=O)N[C@@H](C(C)C)C(=O)N(C)[C@@H](CC(C)C)C(=O)N[C@@H](C)C(=O)N[C@H](C)C(=O)N(C)[C@@H](CC(C)C)C(=O)N(C)[C@@H](CC(C)C)C(=O)N(C)[C@@H](C(C)C)C(=O)N1C,–,33.5% (inactive)
O=C(CS)Nc1ccccc1,–,28.8% (inactive)
O=C(c1ccccc1)c1ccc2n1CCC2C(=O)O (centres undefined),13.8 µM (active),–
Cc1ccc(C(=O)c2ccc(CC(=O)O)n2C)cc1,–,-28.4% (inactive)
